Bioassay records (PubChem)
Hits are enriched below; roughly 2.9% of the tested compounds scored in any of these assays.
Nrf2 ARE act: qHTS of Nrf2 Activators. AREc32 ARE-luciferase reporter (MCF7-derived line), luminescence, 24 h. Potency, µM (highest dose often 46.1 µM), for the others: at the highest dose activation, most hits filed as activators. 410,000 tested, 0.31% active; note: % of control where 0% means no effect; nearly all actives have a fitted effect of over 65% in size
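ARE activation measured as luciferase luminescence (Steady-Glo, 30 min RT) in AREc32_Fluc cells after 24 hr compound exposure at 37 deg C, 5% CO2; cells seeded overnight at 1000/well in OPTI-MEM, 5% FBS.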
Nrf2 inh: Nrf2 qHTS screen for inhibitors; A549 ARE-Fluc reporter, luciferase luminescence, 18-24 h; Potency, µM (highest dose often 46 µM), without a hit: top-dose activity change, negative = inhibition, most hits filed as inhibitors; 360,000 tested, 2.1% active; note: % is set by controls: 0 for no effect and ±100 for the full control effect; nearly all actives have a fitted effect of over 60% in size
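Nrf2 activity is the BugLite luminescence, read 15 min after reagent at room temperature, following CellTiter-Fluor cytotoxicity readout (30 min, 37C). Compound titrations were applied for 18-24 h to 5000 A549 ARE_Fluc cells/well in 5% FBS OPTI-MEM.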
ATXN2 expr inh: Primary qHTS for Inhibitors of ATXN expression. HEK-293 ATXN2-luciferase reporter, luminescence, 24 h. Potency, µM (top dose mostly 57 µM), for the others: at the highest dose activity change, negative = inhibition, most hits filed as inhibitors. AID 1745845, 2022. 360,000 tested, 0.72% active; note: % is set by controls: 0 for no effect and ±100 for the full control effect; nearly all actives have a fitted effect of over 55% in size
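qHTS (up to 57 uM final) was run with 24 h compound exposure of reporter cells at 37 °C. Each well was multiplexed: SteadyGlo luminescence measured ATXN2-luciferase expression after a fluorogenic Gly-Phe-AFC viability readout (25 uM final).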
S2 tox: Viability Counterscreen for Primary qHTS for Inhibitors of ATXN expression. Potency, µM (top dose mostly 56.7 µM), most hits filed as cytotoxic. S2 cells (HEK-293 line with an ATXN2-luciferase reporter) viability, CellTiter-Fluor protease fluorescence, 24 h. 400,000 tested, 0.49% active; note: nearly all actives have a fitted effect of over 40% in size
A549 tox: Nrf2 qHTS screen for inhibitors: counterscreen for cytotoxicity; A549 ARE-Fluc cells, CellTiter-Fluor viability, 18-24 h; Potency, µM (top dose mostly 46 µM), for the others: at the top dose activity change, negative = cytotoxicity, most hits filed as inhibitors; 390,000 tested, 0.16% active; AID 504648, 2011; note: % is set by controls: 0 for no effect and ±100 for the full control effect
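A549 ARE-Fluc cells in 5% FBS OPTI-MEM, 5000 cells/well, rested 2 h then exposed to compounds in concentration-response for 18-24 h at 37 °C. Viability by CellTiter-Fluor fluorescence (Ex 405/Em 525) after 30 min; luciferase luminescence (BugLite, 15 min, RT) read afterwards.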
* marks the source's active call; other numbers are inactive results; i = inactive; ? = inconclusive; nt = no result given; ! = not confirmed by another sample; [ ] = dose if it differs, or a comment. Calls come from the whole dose curve; as a rule, active = well fitted curve in the direction sought with a large enough effect; inconclusive = small, poorly fitted or top-dose-only effect, or another doubt; inactive = no such curve, though single readings can be large; an effect the other way counts as inactive or inconclusive. Potency is the fitted concentration of half-maximal effect.

SMILES	Nrf2 ARE act	Nrf2 inh	ATXN2 expr inh	S2 tox	A549 tox
Cc1nc(N2CCN(C(=O)c3ccco3)CC2)c2oc3ccccc3c2n1	0%	21µM*	?	i	-13%
CCOC(=O)C1=C(N)OC2=C(C(=O)CCC2)C1c1ccccc1OCC (stereo not drawn)	0%	3%	nt	nt	1%
CC(=O)ON=C1C=CC(=C(C#N)c2ccccc2)C=C1	?	nt	14µM*	14µM*	nt
COc1cc(-c2nc3ccccc3s2)ccc1O	6.3µM*	18µM*	87%	i	-8%
COc1ccc(C(=O)N2CCC(C(N)=O)CC2)cc1S(=O)(=O)N1CCCC1	0%	4%	-2%	i	-4%
CCc1nc2c(OCc3ccc(C(=O)OC)cc3)cccn2c1N(C)C(=O)c1ccc(C)cc1	1%	nt	-18%	i	nt
Cc1ccc(C(N)=O)cc1Nc1nccc(-c2cn(C(C)C)c3cnccc23)n1	nt	nt	12µM*	nt	nt
CC(=O)N1CCN(C(=O)c2sc3ncnc(NCC4CCCO4)c3c2C)CC1 (stereo not drawn)	nt	nt	nt	i	nt
CC(C)c1ccc(NC(=O)c2cc(Br)ccc2Br)cc1	7.1µM*	15%	nt	i	?
Cc1nnc(Sc2cc(NCCO)c([N+](=O)[O-])c3nonc23)s1	0%	?	-19%[11.3 µM]	nt	26µM*
CS(=O)(=O)c1nc(S(=O)(=O)c2ccc(Cl)cc2)c(N2CCOCC2)s1	6.3µM*	?	-5%	i	-3%
COC(=O)C=C1CCC2C3CCC4=CC(=O)C(Br)CC4(C)C3C(=O)CC12C (stereo not drawn)	?	-15%	32µM*	nt	-5%
CN(CC(=O)Nc1cc(S(=O)(=O)N2CCCC2)ccc1Cl)Cc1cccs1	1%	26µM*	nt	i	-8%
CN(C)CCCNc1nc2cc(-c3ccsc3)sc2c(=O)n1C	15%	nt	-33%	i	nt
COc1ccccc1-n1cc2ccc([N+](=O)[O-])cc2n1	11µM*	?	nt	i	15%
COc1ccccc1-c1nn(-c2ccccc2)cc1C(=O)N1CCc2ccccc2C1	5%	21µM*	nt	i	?
O=C(c1ccc(Sc2cccc(Cl)c2)c([N+](=O)[O-])c1)N1CCN(c2ccccn2)CC1	1%	16µM*	nt	i	-12%
Cn1c(-c2ccccc2)c(C(=O)CCl)c2ccccc21	11%	-2%	?	7.5µM*	4%
CCOc1ccc(N(CC(=O)Nc2nccs2)S(=O)(=O)c2c(C)noc2C)cc1	-1%	-7%	2%	i	-9%
Cc1cccc(Nc2nc(NCc3ccco3)c3ccccc3n2)c1	0%	?	25µM*	nt	-16%
COc1ccc(-n2c(C)cc(C(=O)CN3C(=O)c4ccccc4C3=O)c2C)cc1	5%	25%	8%	i	5%
CCc1nc2c(OCc3ccc(Cl)cc3Cl)cccn2c1N(C)C(=O)C1CC1	1%	nt	?	18µM*	nt
CN(Cc1ccccc1)C(=O)c1ccc(CSc2nc3cccnc3n2Cc2ccccc2)cc1	-5%	21µM*	-14%	?	?
CC(C(=O)O)N1c2cccc3cccc(c23)S1(=O)=O (stereo not drawn)	0%[9.22 µM]	-5%	1%	i	9%
Cc1c(OCC(=O)NC2CC(C)(C)NC(C)(C)C2)ccc2c3c(c(=O)oc12)CCC3	0%	-5%	-18%	i	-22%
SMILES	Nrf2 ARE act	Nrf2 inh	ATXN2 expr inh	S2 tox	A549 tox
Cn1nc(C(=O)NCc2ccccn2)c2ccccc2c1=O	5%	5.8µM*	5%	i	-5%
Nc1nc(N)c(-c2cccc(C(F)(F)F)c2)c(Cc2cccc(C(F)(F)F)c2)n1	3%	15µM*	?	i	2%
CC1CC(C)CN(C(=O)c2ccncc2)C1 (stereo not drawn)	0%	-18%	-9%	i	-1%
Cc1ccc(NC(=S)NNC(=O)c2c([N+](=O)[O-])c(C)nn2C)cc1	0%	4%	-2%	i	-2%
Cc1oc2ncnc(N3CCCCC3)c2c1C(=O)Nc1cccc(Cl)c1C	0%	7%	nt	nt	-1%
CC(C)c1ccc(NC2CCCN(C(=O)c3n[nH]c4c3CCC4)C2)cc1 (stereo not drawn)	0%	10µM*	-8%	i	-9%
CN1C(=O)/C(=C\c2cccc(OCc3ccccc3)c2)SC1=S	0%	4%	-3%	i	-3%
C#CC(=O)N(c1cc(OC)ccc1OC)C(C(=O)NC1CCCC1)c1cccs1 (stereo not drawn)	?	10µM*	?	32µM*	?
Brc1ccc(-c2csc3[n+]2CCCCC3)cc1	2%	16µM*	-14%	i	-9%
O=C1CN=C(Nc2cccc(C(F)(F)F)c2)N1C1CCCC1	-1%	15µM*	-16%	i	-27%
Cc1cc(O)ccc1NS(=O)(=O)c1ccc2c3c(cccc13)C(=O)N2	4%	-14%	12%	i	-3%
COc1cc(C(=O)NC2CCN(C)CC2)ccc1Nc1ncc2c(n1)N(C1CCCC1)CCC(=O)N2C(C)C	4%	-9%	6.1µM*!	28µM*	-13%
C=CS(=O)(=O)N(Cc1ccccc1)[C@H](CO)CC(C)C	26%	8%	-22%	?	-3%
Cc1ccc(C)c(-n2nnnc2SCC(=O)c2ccc3c(c2)NC(=O)CO3)c1	2%	?	-2%	i	1%
Cc1ccc(NC(=O)N2CCCC2C(=O)Nc2ccc(-n3cnnn3)c(C)c2)cc1 (stereo not drawn)	0%	15%	0%	i	12%
COc1ccc(NC(=O)CC2C(=O)NCCN2C(=O)c2ccc(N(C)C)cc2)cc1 (stereo not drawn)	0%	1%	-14%	i	-3%
CC(=O)N1CCN(Cc2nc3cc(NC(=O)c4ccc(Cl)cc4)ccc3n2C)CC1	2%	10µM*	-2%	i	-15%[1.84 µM]
O=C(CN1CCCCC1)Nc1nnc(-c2ccccc2)s1	?	25%	20%	i	-1%
Cc1ccc(S(=O)(=O)c2c(N)n(Cc3ccco3)c3nc4ccccc4nc23)cc1	3%	18µM*	?	i	nt
COc1ccc(-[n+]2c(C)cc(/C=C3\Sc4ccccc4N3C)cc2C)cc1	-2%	0.23µM*	?	?	9.2µM*
COc1ccc(C(=O)Nc2ccc3oc(-c4cccnc4)nc3c2)cc1OC	0%	13µM*	-24%	i	-3%
CCc1nc(C)cn1S(=O)(=O)c1cc(Br)ccc1OC	0%	23µM*	-15%	i	?
Cc1cccc(-n2ncc(C(=O)Nc3ccc4c(c3)OCO4)c2C2CCN(C(=O)OC(C)(C)C)CC2)c1	3%	6%	nt	nt	0%
CC(C)n1c(NCc2cc(Cl)ccc2O)nc2ccccc21	5%	2%	28µM*	?	-12%
